Assay [1] relates to Jurkat. Put plainly: mean cell size (FSC-A) relative to DMSO control (fraction of control); higher = larger cells. The conditions noted are these: 48 h. The gist of the method:
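Jurkat cells seeded at 600 cells/µl were incubated 1 h, then exposed for 48h to the Enzo Screen-Well FDA Approved Drug Library v2.0 at 25µM in 0.9% (v/v) final DMSO. Drugs that cut counts below 20% of controls were diluted 10-fold and retested, down to 25nM. Cell count and mean cell size (forward scatter area) were read on an Accuri C6 flow cytometer, relative to solvent-only controls. Plates held 6-12 controls; values are means of 3 biological replicates.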

The test system of assay [2] is Jurkat. The assay is described as follows: cell count relative to DMSO control (fraction of control); higher = more cells (less growth inhibition). The conditions noted are these: 48 h.

The structures appear in SMILES notation. Structures can show the parent of a compound that is named as a salt. ± gives the standard deviation.

The molecule `C=CC1=C(C(=O)O)N2C(=O)[C@@H](NC(=O)/C(=N\OCC(=O)O)c3csc(N)n3)[C@H]2SC1` [Cefixime] (concentration: 25 µM) returned a mean cell size in assay [1] of 0.977 ± 0.018. In assay [2], this molecule returned a cell count of 0.846 ± 0.069.

In the case of `Nc1nc2[nH]cc(CCc3ccc(C(=O)N[C@@H](CCC(=O)O)C(=O)O)cc3)c2c(=O)[nH]1` [Pemetrexed Disodium] (concentration: 2.5 µM), the mean cell size in assay [1] amounted to 1.4 ± 0.058. In assay [2], the cell count is 0.247 ± 0.028.

Regarding `CC(C)c1ccc2oc3nc(N)c(C(=O)O)cc3c(=O)c2c1` [Amlexanox] (concentration: 25 µM), the mean cell size in assay [1] was found to be 0.923 ± 0.018. The molecule also gave a cell count in assay [2] of 0.469 ± 0.12.

For `NCCCC(O)(P(=O)(O)O)P(=O)(O)O` [Alendronate·Na Trihydrate] (concentration: 25 µM), the mean cell size in assay [1] was determined as 0.927 ± 0.043. In assay [2], this molecule yielded a cell count of 0.282 ± 0.11.

Molecule `CCC(=O)OC(OP(=O)(CCCCc1ccccc1)CC(=O)N1C[C@H](C2CCCCC2)C[C@H]1C(=O)O)C(C)C` (some centres not stated) [Fosinopril·Na] (concentration: 25 µM) displayed a mean cell size in assay [1] of 0.974 ± 0.054. The molecule further returned a cell count in assay [2] of 0.562 ± 0.12.

The molecule `O=C1[C@H](CC[C@H](O)c2ccc(F)cc2)[C@@H](c2ccc(O)cc2)N1c1ccc(F)cc1` [Ezetimibe] (concentration: 25 µM) displayed a mean cell size in assay [1] of 1.03 ± 0.022. The molecule also returned a cell count in assay [2] of 0.639 ± 0.061.

As for `CC(C)(S)[C@@H](N)C(=O)O` [Penicillamine (D-Penicillamine)] (concentration: 25 µM), in assay [1], the mean cell size came out at 0.954 ± 0.042. In assay [2], this molecule displayed a cell count of 0.796 ± 0.074.

In assay [1], `COc1c(C)c2c(c(O)c1C/C=C(\C)CCC(=O)O)C(=O)OC2` [Mycophenolic Acid] (concentration: 2.5 µM) gave a mean cell size of 1.01 ± 0.014. Moreover, in assay [2], the cell count amounted to 0.225 ± 0.05.

Molecule `COc1ccc(CC2c3cc(OC)c(OC)cc3CC[N+]2(C)CCC(=O)OCCCCCOC(=O)CC[N+]2(C)CCc3cc(OC)c(OC)cc3C2Cc2ccc(OC)c(OC)c2)cc1OC` (configuration not stated) [Atracurium Besylate] (concentration: 25 µM) registered a mean cell size in assay [1] of 1.04 ± 0.008. Further, the cell count in assay [2] is 0.264 ± 0.023.

In turn, `COc1c(C)c2c(c(O)c1C/C=C(\C)CCC(=O)OCCN1CCOCC1)C(=O)OC2` [Mycophenolate Mofetil] (concentration: 25 µM) gave a mean cell size in assay [1] of 0.892 ± 0.0081. In assay [2], this molecule returned a cell count of 0.203 ± 0.039.

Regarding `O=C(O)c1cccnc1` [Niacin (Known As Vitamin B3, Nicotinic Acid And Vitamin Pp)] (concentration: 25 µM), the mean cell size in assay [1] came out at 0.945 ± 0.053. Moreover, the cell count in assay [2] came out at 0.426 ± 0.096.

`COc1cc([C@@H]2c3cc4c(cc3[C@@H](O[C@@H]3O[C@@H]5CO[C@@H](c6cccs6)O[C@H]5[C@H](O)[C@H]3O)[C@H]3COC(=O)[C@H]23)OCO4)cc(OC)c1O` [Teniposide] (concentration: 25 nM) displayed a mean cell size in assay [1] of 1.25 ± 0.033. The cell count in assay [2] is 0.478 ± 0.044.

Regarding `CC1=C(CC(=O)O)c2cc(F)ccc2/C1=C\c1ccc([S+](C)[O-])cc1` (configuration not stated) [Sulindac] (concentration: 25 µM), in assay [1], the mean cell size was determined as 0.988 ± 0.019. The molecule also returned a cell count in assay [2] of 0.782 ± 0.083.

In turn, `CC1Cc2ccccc2N1NC(=O)c1ccc(Cl)c(S(N)(=O)=O)c1` (configuration not stated) [Indapamide] (concentration: 25 µM) registered a mean cell size in assay [1] of 0.978 ± 0.023. The molecule further had a cell count in assay [2] of 0.497 ± 0.11.

`OCc1cc(C(O)CNCCCCCCOCCCCc2ccccc2)ccc1O` (configuration not stated) [Salmeterol] (concentration: 25 µM) came in with a mean cell size in assay [1] of 0.927 ± 0.023. Besides, the cell count in assay [2] was 0.669 ± 0.042.

Take `Cn1c(=O)c2c(ncn2C)n(C)c1=O` [Caffeine] (concentration: 25 µM): in assay [1], the mean cell size amounted to 0.986 ± 0.046. This molecule also came in with a cell count in assay [2] of 1 ± 0.093.

For `CCCSc1ccc2[nH]c(NC(=O)OC)nc2c1` [Albendazole] (concentration: 2.5 µM), in assay [1], the mean cell size came to 1.32 ± 0.11. The molecule also showed a cell count in assay [2] of 0.209 ± 0.012.

As to `CCCc1nc2c(C)cc(-c3nc4ccccc4n3C)cc2n1Cc1ccc(-c2ccccc2C(=O)O)cc1` [Telmisartan] (concentration: 25 µM), the mean cell size in assay [1] came out at 0.951 ± 0.032. The cell count in assay [2] was 0.725 ± 0.051.

In turn, `NC(=O)N1c2ccccc2CC(=O)c2ccccc21` [Oxcarbazepine] (concentration: 25 µM) returned a mean cell size in assay [1] of 0.952 ± 0.015. The cell count in assay [2] turned out to be 0.772 ± 0.15.

For the molecule `CC(C)OC(=O)C(C)(C)Oc1ccc(C(=O)c2ccc(Cl)cc2)cc1` [Fenofibrate] (concentration: 25 µM), the mean cell size in assay [1] is 1.01 ± 0.04. In assay [2], the cell count came out at 0.477 ± 0.067.

In turn, `COc1cc2c(cc1OC)C(=O)C(CC1CCN(Cc3ccccc3)CC1)C2` (configuration not stated) [Donepezil·HCl] (concentration: 25 µM) registered a mean cell size in assay [1] of 1.032 ± 0.0096. Moreover, the cell count in assay [2] amounted to 0.487 ± 0.13.

`CNNCc1ccc(C(=O)NC(C)C)cc1` [Procarbazine·HCl] (concentration: 25 µM) returned a mean cell size in assay [1] of 1.01 ± 0.053. This molecule also came in with a cell count in assay [2] of 0.822 ± 0.1.

`Cc1cc(C2CCCCC2)n(O)c(=O)c1` [Ciclopirox] (concentration: 2.5 µM): the mean cell size in assay [1] is 1.14 ± 0.032. The cell count in assay [2] is 0.395 ± 0.07.

As to `CNCCCN1c2ccccc2CCc2ccccc21` [Desipramine·HCl] (concentration: 25 µM), the mean cell size in assay [1] worked out at 0.9721 ± 0.0012. Also, the cell count in assay [2] was determined as 0.721 ± 0.066.

In turn, `C[C@@H](c1ncncc1F)[C@](O)(Cn1cncn1)c1ccc(F)cc1F` [Voriconazole] (concentration: 25 µM) showed a mean cell size in assay [1] of 0.963 ± 0.043. For the same molecule, the cell count in assay [2] turned out to be 0.682 ± 0.1.

For the molecule `COc1ccc(C[C@@H]2c3cc(OC)c(OC)cc3CC[N@+]2(C)CCC(=O)OCCCCCOC(=O)CC[N@@+]2(C)CCc3cc(OC)c(OC)cc3[C@H]2Cc2ccc(OC)c(OC)c2)cc1OC` [Cisatracurium Besylate] (concentration: 25 µM), in assay [1], the mean cell size turned out to be 1.004 ± 0.009. In addition, in assay [2], the cell count is 0.624 ± 0.064.

The values above are taken from the supplement of paper PMC4709259.
